Test results published in PubChem BioAssay AID434973 (Sanford-Burnham Center for Chemical Genomics, 2010).
Out of some 330,000 compounds screened, about 4,900 (1.5%) were called active. Many of the other results were omitted from the sample, so actives are more common in it than they were. Unmarked numbers belong to inactive results.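 Rule for the calls: active = inhibition above about 50% at the single test dose (limit read from the data); inactive = the rest.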 Non-standard residues stand in square brackets, D forms with d. Residues, ends and D or L forms follow the SMILES beside them. ξ: configuration not given here. *: point of attachment. Cbz = O=C(OCc1ccccc1)*; ξL = CC(C)CC(N)C(=O)O; ξP = O=C(O)C1CCCN1

Molecular target: Sentrin-specific protease 7 (Homo sapiens) (UniProt Q9BQF6)
Assay: blockers of human SENP7 peptidase activity – biochemical, luminescence, uHTS, primary screen (AID 434973);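 note: plate controls were DMSO with enzyme for no effect and no enzyme buffer wells for full effect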
Details: recombinant SENP7, Z-RLRGG-aminoluciferin luminescence, 40 min; at 5 µM; hits give high values

Row | SMILES | inhibition
1 | Cc1nc2nc(CSc3nc4ccccc4s3)cc(=O)n2[nH]1 | -13.3%
2 | Cc1ccc(Nc2nc(-c3ccc(O)cc3O)cs2)nc1 | -5.69%
3 | Cc1cc(C)nc(-n2ncc3c2CC(c2ccc(C(C)C)cc2)CC3=O)n1 (centres undefined) | 9.11%
4 | COCn1c(COc2ccccc2)nc2ccccc21 | 65.8% (active)
5 | CC(=O)c1sc(NC(=O)CCN2C(=O)C3CC=CCC3C2=O)nc1-c1ccccc1 (centres undefined) | 0.528%
6 | CCN(CC)C(=O)CSc1ncnc2c1cnn2-c1ccccc1 | 2.6%
7 | CCOC(=O)c1sc(NC(=O)c2sc(C)nc2C)nc1C | 31.9%
8 | O=C(CSc1ncn[nH]1)Nc1ccnc2ccccc12 | 11.7%
9 | O=S(=O)(NCCCc1ccccc1)c1ccc(Br)cc1 | 5.53%
10 | Cc1ccc(/C=N/NC(=O)c2cc3ccccc3cc2O)o1 | 19%
11 | Cc1cc2nc(-c3ccc(NC(=O)c4cccnc4)cc3)oc2cc1C | -3.95%
12 | O=C(c1ccc(CSc2ccccc2)cc1)N1CCCCCC1 | 72.6% (active)
13 | O=C(Nc1cccnc1Cl)c1cc(-c2ccccc2O)on1 | 52% (active)
14 | Brc1ccc(-c2nnc(-c3ccccc3)o2)o1 | 57.6% (active)
15 | Cc1ccccc1N/N=C/c1ccc(N2CCOCC2)cc1 | -3.84%
16 | CCO/N=C(/C)c1c(O)cc(-c2ccccc2)n(-c2ccccc2)c1=O | 0.576%
17 | O=C(CCS(=O)(=O)c1ccccc1Cl)Nc1ccc(S(=O)(=O)Nc2ncccn2)cc1 | 5.16%
18 | N/C(=N\OC(=O)CCC1CCCCC1)c1ccccn1 | 82% (active)
19 | O=C(COC(=O)CNS(=O)(=O)c1ccc(F)c(F)c1F)NC1CCCC1 | 4.55%
20 | Cc1cccc(NC(=O)CSCC(=O)Nc2nnc(C3CC3)s2)c1 | 4.12%
21 | CO[C@@H]1[C@@H](OC(N)=O)[C@@H](O)C(Oc2ccc3c(O)c(NC(=O)c4ccc(O)c(CC=C(C)C)c4)c(=O)oc3c2C)OC1(C)C (some centres undefined) | -1.54%
22 | O=C(Nc1ccccc1)Nc1nc2ccccc2s1 | 66% (active)
23 | Cc1ccc(C(=O)Nc2ccc(NC(=O)c3cccs3)cc2)c(C)c1 | -5.29%
24 | COc1cccc2sc(Nc3nc(C)c(C(C)=O)s3)nc12 | 69.1% (active)

Row | SMILES | inhibition
25 | CCCCn1c(N)c(N(CCC(C)C)C(=O)CC2OC(=O)c3ccccc32)c(=O)[nH]c1=O (centres undefined) | 0.323%
26 | O=C(/C=C/c1ccc2c(c1)OCO2)NCc1ccc(F)cc1 | -2.53%
27 | O=C(Nc1cccc(NC(=O)c2cccc(F)c2)c1)c1ccccc1 | -10.7%
28 | O=C(Nc1ccc(NC(=O)c2ccc3c(c2)OCO3)cc1)c1cccc(Cl)c1 | 1.85%
29 | CC1=C(C)CC(C(=O)NC(C)CCc2ccccc2)C(C(=O)O)C1 (centres undefined) | 4.76%
30 | Cc1cc2oc(=O)cc(CN3CCN(S(=O)(=O)c4cccs4)CC3)c2cc1C(C)C | 8.53%
31 | O=C1COc2ccc(C(=O)COC(=O)CCOc3ccccc3)cc2N1 | 7.4%
32 | CN(Cc1ccc(F)cc1Cl)S(=O)(=O)c1cccs1 | -5.99%
33 | CN1C(=O)/C(=N/OC(=O)c2ccccc2Br)c2ccccc21 | 4.98%
34 | CCCCn1nc(C(=O)N2CCc3ccccc32)c2ccccc2c1=O | 2.25%
35 | Cn1c(-c2ccc(C(=O)c3ccccc3)s2)nc2ccccc21 | 98.5% (active)
36 | O=C1CN(C(=O)COC(=O)/C=C/c2ccc(F)cc2)c2ccccc2N1 | -6.02%
37 | COC(CNC(=O)c1ccc2c(c1)ncn2-c1cc(C)cc(C)c1)OC | -3.05%
38 | COc1ccc2nc(NC(=O)[C@@H]3CCCN3C(=O)c3cccs3)sc2c1 | -10%
39 | CCN(CC)S(=O)(=O)c1ccc(-c2cn3ccc(C)cc3n2)cc1 | 10.3%
40 | CN(C)c1cc(-c2ccc(F)cc2)oc(=O)c1Cl | 5.73%
41 | CC(C)CCOc1ccc(C(=O)C[N+]2(C)CCOCC2)cc1 | 0.789%
42 | CCN(CC(=O)Nc1ccc(NC(C)=O)cc1)C(=O)CSC(=S)N1CCCC1 | -7.39%
43 | Clc1ccc(COn2c(-c3ccc(Cl)cc3Cl)nc3ncccc32)cc1 | 0.814%
44 | CCn1ccnc1CN(C)Cc1nc(-c2ccc3c(c2)OCO3)no1 | 3.04%
45 | CC(=C/c1ccccc1)/C=N/NC(=O)c1cc(C)oc1C | 73% (active)
46 | O=C(Nc1ccncc1)c1cc2ccccc2o1 | 60.6% (active)
47 | COc1ccc(C(=O)Nc2cccc(NC(=O)c3ccc(OC)cc3OC)n2)c(OC)c1 | 0.763%
48 | Cc1ccnc(NC(=O)CCCOc2ccccc2)c1 | -12.2%

Row | SMILES | inhibition
49 | CCOCCCNC(=O)C1(O)c2cc(Br)ccc2NC(=O)N1c1ccc(C)c(C)c1 (centres undefined) | 8.05%
50 | COc1cccc(C(=O)Nc2ccc(N3CCCC3)cc2)c1 | 99.4% (active)
51 | O=C(NCc1ccccn1)Nc1ccc(Cl)cc1 | 0.805%
52 | COc1cccc(C(=O)Nc2nnc(S(=O)(=O)N(C)c3ccccc3)s2)c1 | 2.47%
53 | Cc1c(Br)c([N+](=O)[O-])nn1CC(=O)N1CCN(Cc2ccccc2)CC1 | -3.11%
54 | Clc1ccc(-c2cc(-c3ccccn3)on2)c(Cl)c1 | 99.4% (active)
55 | COc1ccc(/C=C2\CCc3ccccc3C2=O)c(OC)c1OC | -0.625%
56 | Cc1ccc(C(=O)N(CC(=O)NC2CCCC2)c2ccc(F)cc2)s1 | -4.07%
57 | CCOc1ccc(NC(=O)N2CC=C(n3c(=O)[nH]c4ccccc43)CC2)cc1 | 4%
58 | Cc1cccc(NC(=O)CSc2nc3c(c(=O)[nH]2)CCC3)c1C | -1.39%
59 | CCCc1ccc(OCCNC(=O)c2ccccc2Br)cc1 | -1.05%
60 | O=[N+]([O-])c1ccc2nc(-c3ccccn3)[nH]c2c1 | 70.4% (active)
61 | CCOCCCNC(=S)N1CCC(NC(=O)C2CCCCC2)CC1 | -2.06%
62 | Cc1c(-c2ccccc2)n[nH]c1C(=O)N=Nc1c(O)[nH]c2ccccc12 | 84.6% (active)
63 | O=C(c1cccc([N+](=O)[O-])c1)N1CCN(C(=O)c2ccco2)CC1 | 3.1%
64 | C(=N/Nc1cc(N2CCOCC2)nc(N2CCOCC2)n1)/c1ccccc1 | 31.9%
65 | CC(=O)N1CCN(S(=O)(=O)c2c(F)cc(F)c(Cl)c2F)CC1 | 2.44%
66 | CS(=O)(=O)Nc1cccc(C2=NN(C(=O)c3cccc(F)c3)C(c3cccs3)C2)c1 (centres undefined) | 6.94%
67 | COc1cc(NC(=O)c2cncc(-c3ccc(C#N)cc3)c2)cc(C(=O)Nc2cccc(C(F)(F)F)c2)c1 | -7.54%
68 | CCCCOc1ccc(-c2nnc(-c3ccco3)o2)cc1 | 80.5% (active)
69 | O=C(N/N=C/c1cccc(O)c1)c1cc2c(ccc3ccccc32)o1 | -13.1%
70 | CCOC(=O)c1cnc2sccn2c1=O | 0.0796%
71 | CSC1=N/C(=C\C=C\c2cccs2)C(=O)S1 | 43.7%
72 | COc1ccc(C(=O)COC(=O)Cn2cnc3c2c(=O)n(C)c(=O)n3C)c(OC)c1 | -3.24%

Row | SMILES | inhibition
73 | CCOC(=O)c1ccc(NC(=O)c2cc(=O)[nH]c3ccccc23)cc1 | 4.62%
74 | CC(=O)Nc1cccc(-c2nc3ccccc3s2)c1C | -8.72%
75 | O=C(Cn1cnc2ccccc2c1=O)NNC(=O)c1ccccc1F | -11%
76 | COc1cccc(/C=C/c2ccc3ccccc3n2)c1OC(C)=O | -1.58%
77 | Cc1nn2cc(-c3ccc(Cl)cc3)cnc2c1Br | 88.2% (active)
78 | Cc1ccc(CN2CCN(Cc3ccccc3-c3ccco3)CC2CCO)o1 (centres undefined) | 4.02%
79 | COc1cccc(NC(=O)CN(C)C(=O)c2ccccc2CCc2ccccc2)c1 | -9.77%
80 | CCn1c(CC(=O)Nc2ccccc2C)nnc1SCC(=O)NC1=NCCS1 | -7.93%
81 | COC(=O)c1ccc([C@@H](O)[C@H](C)C(=O)CC(=O)OC(C)(C)C)cc1 | 6.36%
82 | Cc1ccc(-c2nc3ccccc3[nH]2)cc1N | 94.4% (active)
83 | O=C(Nc1cc(=O)[nH]c2ncnn12)c1ccccc1Cl | 10.9%
84 | Cc1ccc(CN2CCN(/N=C/c3cccnc3)CC2)c(C)c1 | 4.31%
85 | CC(C)CC(NC(=O)C1CCCN1C(=O)[C@@H](C)NC(=O)OCc1ccccc1)C(=O)NCC(N)=O (some centres undefined) (Cbz-[dA][ξP][ξL]G-NH2) | 8.74%
86 | COc1ccccc1C(CNC(=O)c1cccc(S(=O)(=O)Nc2ccc(F)cc2)c1)N(C)C (centres undefined) | -6.57%
87 | O=C(O)/C=C/C(=O)NNc1ccc([N+](=O)[O-])cc1 | 81.7% (active)
88 | Cc1cc(C)c(OCC(=O)N(Cc2cccs2)C2CCS(=O)(=O)C2)c(C)c1 (centres undefined) | 0.829%
89 | CCCCNc1ccc(C(=O)Nc2cccc(C)n2)cc1[N+](=O)[O-] | -7.17%
90 | CCOC(=O)c1cnc(Nc2nc3ccccc3o2)nc1CSC(=S)N1CCCCC1 | 0.449%
91 | O=C1CC2(CCCC2)C(=O)N1CN1CCN(S(=O)(=O)c2ccc(F)cc2F)CC1 | -8.48%
92 | CN1CCN(S(=O)(=O)c2ccc(Nc3ccc(F)cc3)nc2)CC1 | -1.19%
93 | Cc1cc(N/C=C\C(=O)c2ccc(Cl)c(Cl)c2)no1 | 10.2%
94 | O=C(Nc1ccn(Cc2ccccc2)n1)c1n[nH]c([N+](=O)[O-])c1Cl | 93.9% (active)
